ELG1 DNA repair: ELG1-dependent DNA repair inhibition; hit rate 2.3% among 330,000; Potency, µM (highest dose often 46.1 µM), actives largely listed as inhibitors; HEK293T ELG1-luciferase reporter, luminescence, 16 h; DNA damage induced by 5-fluorouridine; AID 504467; also: nearly all actives have a fitted effect of over 55% in size
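Cells (2,000 per well) received 5-fluorouridine plus test compound or DMSO and were incubated 16 hr at 37 °C, 5% CO2. Luciferase activity was read by luminescence 30 min after ONE-Glo addition; signal suppression marked inhibition of damage-induced ELG1 function.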
KB-3-1 cytotox: kills parental KB-3-1 adenocarcinoma cells; hit rate 1.4% among 400,000; Potency, µM (doses to about 46.1 µM), actives largely listed as cytotoxic; AID 1347075; KB-3-1 viability, CellTiter-Glo ATP luminescence, 72 h; also: nearly all actives have a fitted effect of over 60% in size
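Cytotoxicity measured as CellTiter-Glo luminescence after 72 h at 37 C. Compound titrations were pinned onto drug-naive KB-3-1 parental adenocarcinoma cells grown in DMEM with 10% FBS, and normalized data fitted to concentration-response curves.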
SW480 rereplic: DNA re-replication induction in SW480 cells; AID 624297; Potency, µM (top dose mostly 46.1 µM), usual class: activators; hit rate 1.8% among 340,000; SW480 DNA re-replication, Hoechst DNA content imaging, 48 h; also: nearly all actives have a fitted effect of over 55% in size
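Per well, 250 cells were exposed to pinned compound for 48 hr. Nuclear DNA was visualised with Hoechst (40 min, 37 C) and total object intensity recorded by fluorescence scanning.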
KB-V1 MDR tox: KB-V1 MDR subline cytotoxicity | KB-V1 MDR cells viability, CellTiter-Glo, 72 h | Potency, µM (titrated, usually from 46.1 µM), most hits filed as cytotoxic | hit rate 3.4% among 400,000; also: nearly all actives have a fitted effect of over 60% in size
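Following 72 h at 37 degrees C with compound, KB-V1 cell viability was read by CellTiter-Glo luminescence, medium being phenol-red-free DMEM plus 10% FBS; concentration-response parameters came from normalized, curve-fitted qHTS data.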
MCF10A rereplic: inducers of DNA re-replication in MCF 10A breast cells; hit rate 2.9% among 350,000; Potency, µM (titrated, usually from 46.1 µM), hits mostly activators; MCF 10A DNA re-replication, Hoechst nuclear intensity, 48 h; also: nearly all actives have a fitted effect of over 50% in size
Large screens that a line does not name were inactive. Shown are actives, neighbours in structure and some others; about 8.1% of the full set was active somewhere. Calls follow the shape of the dose curve; as a rule, active = well fitted curve in the direction sought with a large enough effect; inconclusive = small, poorly fitted or top-dose-only effect, or another doubt; inactive = no such curve, though single readings can be large; an effect the other way counts as inactive or inconclusive.

O=C(COc1ccc2c(-c3ccccc3)cc(=O)oc2c1)Nc1ccc(CN2CCOCC2)cc1	KB-3-1 cytotox inconclusive, KB-V1 MDR tox inconclusive
COc1cccc(C(=O)OCC(=O)Nc2cc(C)on2)c1OC	none
O=C(Cc1cccs1)Nc1ccccc1-c1nc2ccccc2[nH]1	ELG1 DNA repair inconclusive, KB-3-1 cytotox inconclusive, SW480 rereplic 12µM, KB-V1 MDR tox inconclusive, MCF10A rereplic 13µM
COc1ccc(Nc2ncnc3sc4c(c23)CCCC4)cc1	none (no result: ELG1 DNA repair, SW480 rereplic, MCF10A rereplic)
COc1ccc(Cc2[nH]n3c(=O)cc(C)nc3c2-c2ccccc2)cc1	ELG1 DNA repair inconclusive, KB-3-1 cytotox inconclusive, SW480 rereplic inconclusive, MCF10A rereplic inconclusive
Cc1ccc(NC(=O)CCN2CCN(C/C=C/c3ccccc3)CC2)cc1	SW480 rereplic inconclusive, MCF10A rereplic inconclusive
Cc1ccc(/C=N/N(C)C2=NS(=O)(=O)c3ccccc32)o1	none (no result: KB-3-1 cytotox, SW480 rereplic, KB-V1 MDR tox, MCF10A rereplic)
CSCCC1NC(=O)N(CC(=O)N2CCc3ccccc3C2)C1=O (stereo not drawn)	none
FC(F)(F)c1ccc(Oc2ccc3c(C(F)(F)F)cc(C(F)(F)F)nc3n2)cc1	none
O=C(Nc1ccc2sccc2c1)c1ccc(Cl)s1	ELG1 DNA repair inconclusive, MCF10A rereplic 18.4µM
O=C(COc1cccc(C(F)(F)F)c1)N1CCN(c2ccc(O)cc2)CC1	ELG1 DNA repair 16µM, KB-V1 MDR tox inconclusive
COc1cccc(CN(C)C(=O)c2ccc3c(=O)n4c(nc3c2)CCC4)c1OC	ELG1 DNA repair inconclusive, KB-V1 MDR tox inconclusive
Cc1cc(/C=C2\C(=N)N3N=C(c4ccco4)SC3=NC2=O)c(C)n1Cc1ccccc1	KB-3-1 cytotox inconclusive, MCF10A rereplic 20.6µM
CCc1ccc(NC(=O)N(Cc2ccco2)C(C)c2cccs2)cc1 (stereo not drawn)	KB-3-1 cytotox inconclusive, KB-V1 MDR tox 21µM, MCF10A rereplic inconclusive
CN1CCN(C(=O)c2cc(COc3ccc(F)cc3Cl)on2)CC1c1ccccc1 (stereo not drawn)	KB-3-1 cytotox 16.4µM, SW480 rereplic inconclusive, MCF10A rereplic 20.6µM
N#C/C(=C\c1ccc(-c2cccc([N+](=O)[O-])c2)o1)c1nnc(N2CCOCC2)n1-c1ccccc1	ELG1 DNA repair 5.8µM (no result: KB-3-1 cytotox, SW480 rereplic, KB-V1 MDR tox, MCF10A rereplic)
Cc1nc2ccccn2c1C(=O)CSc1ccccc1Cl	KB-3-1 cytotox inconclusive, KB-V1 MDR tox 16.4µM
O=C1c2ccccc2-c2nc3ccccc3nc21	ELG1 DNA repair inconclusive
O=C(Oc1ccc(Cl)c2cccnc12)C12CC3CC(CC(C3)C1)C2	ELG1 DNA repair inconclusive, MCF10A rereplic 18µM
Cc1onc(C(=O)NCCc2ccccc2)c1[N+](=O)[O-]	SW480 rereplic inconclusive, KB-V1 MDR tox inconclusive
CSc1cccc(Nc2cc(C(=O)NCCCN(Cc3ccccc3)C(C)C)c3ccccc3n2)c1	KB-V1 MDR tox 16µM (no result: ELG1 DNA repair, SW480 rereplic, MCF10A rereplic)
CCOc1ccc(NC(=O)C(c2ccccn2)N(C(=O)CCl)c2ccc(OC)cc2)cc1 (stereo not drawn)	ELG1 DNA repair inconclusive, SW480 rereplic inconclusive, KB-V1 MDR tox inconclusive
CCOc1ccc(S(=O)(=O)N(C)c2ccc(OCC(=O)Nc3nc4ccccc4s3)cc2)cc1	ELG1 DNA repair inconclusive, KB-3-1 cytotox inconclusive, KB-V1 MDR tox inconclusive, MCF10A rereplic inconclusive
C(=C\c1ccnc2ccccc12)/c1cccs1	KB-V1 MDR tox inconclusive (no result: ELG1 DNA repair, SW480 rereplic, MCF10A rereplic)
Cn1c(CSCc2ccccc2Cl)nnc1SCC(=O)Nc1nccs1	KB-V1 MDR tox 21µM
COC(=O)c1ccc(COC(=O)CCc2nc(-c3ccccc3)c(-c3ccccc3)o2)cc1	none
CCOC(=O)c1ccccc1NC(=O)c1c(F)c(F)c(F)c(F)c1F	SW480 rereplic inconclusive, MCF10A rereplic 20.6µM
CC(=O)NC12CC3CC(C1)CC(C(=O)Nc1ccc(C)c(S(=O)(=O)N4CCCCCC4)c1)(C3)C2	KB-3-1 cytotox inconclusive, KB-V1 MDR tox 21µM (no result: ELG1 DNA repair)
C/C(=N/NC(=O)c1ccco1)c1cccc(NC(=O)c2ccc(C)s2)c1	KB-V1 MDR tox 10µM
O=C(Cc1ccccc1)NC(NC(=O)Cc1ccccc1)c1cccc([N+](=O)[O-])c1	none
COc1ccccc1/C=C/C(=O)Nc1ccc2c(c1)OCCO2	ELG1 DNA repair inconclusive, KB-3-1 cytotox 5.17µM, SW480 rereplic 16.4µM, KB-V1 MDR tox 20.6µM, MCF10A rereplic 13µM
O=C(N/N=C1\C(=O)c2cccc3cccc1c23)c1ccc(O)cc1	ELG1 DNA repair inconclusive, KB-3-1 cytotox inconclusive
COc1ccc(NC(C)=O)cc1NC(C)C(=O)Nc1cccc(S(=O)(=O)N2CCOCC2)c1 (stereo not drawn)	none
COc1ccc(/C=N/NC(=O)CNC(=O)c2ccc3c(c2)OCCO3)cc1OC	none

Screens: PubChem, National Center for Advancing Translational Sciences (NCATS)
